Consider 39 compounds from PubChem BioAssay (NCATS).

SMILES strings stand for the structures. Several values for one entry are separate records, joined by “and”; a condition that tells them apart may be missing. Equal entries are not always repeated. Results filed as inconclusive are left out. Activity calls are given as the source filed them. Unless noted, the call rests on the fitted dose curve; in most records, active means well fitted curve in either direction with a large enough effect (not every such curve was filed as active); inconclusive means small, poorly fitted or top-dose-only effect, or another doubt; inactive means flat fitted curve, though single readings scatter.

Cytochrome P450 1A2 (Homo sapiens), sequence (P05177 whole entry, looked up): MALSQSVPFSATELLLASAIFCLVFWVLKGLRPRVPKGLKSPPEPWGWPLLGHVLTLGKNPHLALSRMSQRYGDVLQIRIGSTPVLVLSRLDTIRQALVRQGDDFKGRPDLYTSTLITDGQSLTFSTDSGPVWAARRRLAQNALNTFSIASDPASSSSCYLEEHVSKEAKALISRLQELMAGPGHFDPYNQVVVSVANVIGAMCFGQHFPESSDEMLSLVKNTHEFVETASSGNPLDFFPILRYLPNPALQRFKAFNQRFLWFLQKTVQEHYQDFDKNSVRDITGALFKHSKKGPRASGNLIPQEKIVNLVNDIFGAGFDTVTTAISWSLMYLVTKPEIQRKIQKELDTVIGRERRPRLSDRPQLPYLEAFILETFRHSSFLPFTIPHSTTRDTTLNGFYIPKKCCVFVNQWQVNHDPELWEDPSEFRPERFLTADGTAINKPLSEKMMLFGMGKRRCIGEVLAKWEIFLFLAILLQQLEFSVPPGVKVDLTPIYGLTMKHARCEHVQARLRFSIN

Tested on in one test: not listed separately
Description: AP1 Signaling Pathway (AID 357).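 Further: ME-180 reporter cells stimulated with EGF at its EC50 level; on the % scale 0 is the no-effect control and ±100 the full control effect.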 To be noted: ME-180 (cervical carcinoma) AP-1-bla reporter, EGF-induced, beta-lactamase ratio, 5 h; at 7.69 µM (top of the series) unless noted. In short, it runs like this:
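AP-1-bla ME-180 cells, Opti-MEM + 0.5% dialyzed FBS, plated overnight 37 °C. Cpd titration + EC50 EGF, 5 h 37 °C. CCF4 2.5 h RT; ex 405, em 460/530 ratio → %activity, AC50.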
For `Cc1ccc(O)cc1` (tested in a mixture with another compound), the activity change, negative = inhibition is 3.77% (inactive).

As to `CCCOC(=O)[C@@H]1[C@@H](C(=O)O)[C@H]2CC[C@@H]1O2`, the activity change, negative = inhibition was 5.41% (inactive).

Turning to `O=C(O)C(Oc1nc(=S)[nH]c(=S)[nH]1)(c1ccc(Cl)cc1)c1ccc(Cl)cc1`, the activity change, negative = inhibition is 17% (inactive).

In the case of `O=C(Nc1ccc([As](=O)(O)O)cc1)Nc1cccc(Cl)c1Cl`, the activity change, negative = inhibition was -0.577% (inactive).

As to `C[C@@]12CC[C@H]3[C@@H](CC=C4C[C@H](OS(=O)(=O)O)CC[C@]43C)[C@H]1CCC2=O`, the activity change, negative = inhibition was -6.95% [at 38 µM] (inactive).

Take `CCOC(=O)[C@@H]1[C@@H]2c3ccccc3-c3ccccc3[C@H]2C[C@H]1O`: the activity change, negative = inhibition is -11.4% (inactive).

As to `CN(C)CCC(C#N)(c1ccccc1)c1ccccc1`, the activity change, negative = inhibition was 6.93% (inactive).

With `C[N+]1(C)C2CC[C@H]1CC(OC(=O)[C@@H](CO)c1ccccc1)C2` (some centres undefined), the activity change, negative = inhibition was 4% (inactive).

For `COc1ccc2c(c1O)-c1cccc3c1[C@H](C2)N(C)CC3`, the activity change, negative = inhibition is -2.14% [at 38 µM] (inactive).

For the compound `COc1cc2c(cc1OC)[C@@]13CCN4C=C5CCO[C@H]6CC(=O)N2[C@@H]1[C@@H]6[C@H]5C[C@H]43`, the activity change, negative = inhibition is 4.45% (inactive).

Regarding `O=C(N1CCOCC1)C1(c2ccccc2)CCNCC1`, the activity change, negative = inhibition was -2.66% (inactive).

`COc1cc([C@@H](O)CN)ccc1O`: the activity change, negative = inhibition is -3.13% [at 38 µM] (inactive).

For the compound `CC(=O)c1c(O)c(C)c(O)c(Cc2c(O)c3c(c(C(=O)/C=C\c4ccccc4)c2O)OC(C)(C)C=C3)c1O`, the activity change, negative = inhibition was -26.6% [at 38 µM] (inactive).

Turning to `O=C(O)C(C(=O)O)P(=S)(S)c1ccccc1` (centres undefined), the activity change, negative = inhibition is 3.83% (inactive).

Take `O=C(O)[C@H]1[C@H](C(=O)O)[C@H]2CC[C@@H]1O2`: the activity change, negative = inhibition is -9.16% [at 38 µM] (inactive).

In the case of `c1cncc(CNCCN2CCNCC2)c1`, the activity change, negative = inhibition is 5.14% (inactive).

On to `CN[C@H]1[C@H](C)O[C@@H](O[C@@H]2C/C=C(/C)C/C(C)=C\C=C/CC[C@@H](C)CNC(=O)/C=C\C=C/[C@H]2C)C[C@@H]1O`, for which the activity change, negative = inhibition was -6.3% (inactive).

For `N=C(N)SCc1ccc(Cl)c2ccccc12` (tested in a mixture with another compound), the activity change, negative = inhibition is 6.29% (inactive) and 5.72% (inactive).

As for `COc1ccc2c(c1)[C@]13CCCC[C@@H]1[C@H](C2)NCC3`, the activity change, negative = inhibition was 15.6% [at 38 µM] (inactive).

As for `C[C@@]12CC[C@H](O)C[C@@H]1CC[C@@H]1[C@@H]2CC[C@@]2(C)[C@@H](C3=CC(=O)OC3)[C@H](O)C[C@]12O`, the activity change, negative = inhibition was 15.5% (inactive).

Take `O=C(C[C@H](c1ccccc1)c1c(O)c2ccccc2oc1=O)c1ccccc1`: the activity change, negative = inhibition was 2.29% (inactive).

For `COc1ccc(C[C@@H]2NC[C@H](O)[C@@H]2OC(C)=O)cc1`, the activity change, negative = inhibition is -118% [at 17.2 µM] (active).

For `CO[C@@H]1CC=C2CCN3CCC4=C(CC(=O)OC4)[C@]23C1`, the activity change, negative = inhibition is 6.22% [at 38 µM] (inactive).

For the compound `CCNC(=O)[C@@H]1O[C@@H](n2cnc3c(N)ncnc32)[C@@H](O)[C@H]1O`, the activity change, negative = inhibition was -6.61% [at 38 µM] (inactive).

Take `C[C@]12CC[C@@H]3[C@H](CCC4=CC(=O)CC[C@]43C)[C@]1(O)CC[C@@]2(O)C(=O)CO`: the activity change, negative = inhibition was -0.316% (inactive).

Take `C[C@H](CC(C#N)(c1ccccc1)c1ccccc1)N1CCCCC1`: the activity change, negative = inhibition was 17% (inactive).

As to `COc1cc2ccccc2c2cc([N+](=O)[O-])oc12`, the activity change, negative = inhibition is 3.54% (inactive).

On to `CC(C)N[C@@H](C)Cc1ccc(I)cc1`, for which the activity change, negative = inhibition is 17.5% [at 38 µM] (inactive).

Consider `O=S(=O)(NCCO)c1cc[c]([Sb](=[O])([OH])[OH])cc1`, for which the activity change, negative = inhibition is -1.39% (inactive).

`NC(=O)CN1C[C@@H](O)CC1=O`: the activity change, negative = inhibition was 2.98% [at 38 µM] (inactive).

As to `CCSCC[C@H](N)C(=O)O`, the activity change, negative = inhibition is 4.84% (inactive).

`O=C(O)C(O)(c1ccc(-c2ccccc2)cc1)c1ccc(-c2ccccc2)cc1`: the activity change, negative = inhibition is -25.7% (inactive).

On to `O=C(O)C[O][Sb][O]CC(=O)O`, for which the activity change, negative = inhibition is 4.83% (inactive).

Take `Nc1c(C(=O)Nc2ccc([As](=O)(O)O)cc2)cnc2nnnn12`: the activity change, negative = inhibition is 2.63% (inactive).

In the case of `C[Se]C[C@@H](N)C(=O)O`, the activity change, negative = inhibition was 1.98% [at 38 µM] (inactive).

As for `CN(C)[C@@H]1C(=O)C(C(N)=O)=C(O)[C@]2(O)C(=O)C3=C(O)c4c(O)cccc4[C@](C)(O)[C@H]3C[C@@H]12`, the activity change, negative = inhibition is -8.78% (inactive).

Regarding `CN(C)CCCNc1c2c(nc3ccc(Cl)cc13)CCCC2`, the activity change, negative = inhibition is -1.02% (inactive).

The next test addresses Cytochrome P450 1A2 (Homo sapiens) (UniProt P05177). The test is described as follows: p450-cyp1a2 (AID 410; calls by dose curve; further: potency means the concentration at half of the fitted maximal effect;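 on activity change, negative = inhibition: -100% = full effect of reference inhibitor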). To be noted: recombinant CYP1A2, luciferin-ME demethylation, luminescence; series mostly up to 11.4 µM. In short, it runs like this: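 Human CYP1A2 (20nM) demethylated Luciferin-ME at its Km (100uM) in 100mM KPO4. After 10 min compound preincubation, NADPH regeneration ran the reaction 60 min at room temperature. Luciferin was read by luminescence, normalized to 57 uM furafylline.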
Consider `CCOC(=O)[C@@H]1[C@@H]2c3ccccc3-c3ccccc3[C@H]2C[C@H]1O`, for which the Potency is 631 nM (active).

On to `COC(=O)c1c(C)ccc2c(O)c3c(cc12)C(=O)c1c2c(cc(O)c1C3=O)[C@@]1(C)O[C@@](C)(O2)[C@@H](O)[C@H](N(C)C)[C@H]1O`, for which the Potency was 5010 nM (active).

As for `C[N+]1(C)C2CC[C@H]1CC(OC(=O)[C@@H](CO)c1ccccc1)C2` (some centres undefined), the Potency result was “inactive”.

`COc1cc2c(cc1OC)[C@@]13CCN4C=C5CCO[C@H]6CC(=O)N2[C@@H]1[C@@H]6[C@H]5C[C@H]43`: the Potency is 5010 nM (active).

For the compound `CC(=O)c1c(O)c(C)c(O)c(Cc2c(O)c3c(c(C(=O)/C=C\c4ccccc4)c2O)OC(C)(C)C=C3)c1O`, the Potency is 12.6 µM (active) and 31.6 µM (active).

As to `c1cncc(CNCCN2CCNCC2)c1`, the Potency entry is “inactive”.

Take `CN[C@H]1[C@H](C)O[C@@H](O[C@@H]2C/C=C(/C)C/C(C)=C\C=C/CC[C@@H](C)CNC(=O)/C=C\C=C/[C@H]2C)C[C@@H]1O`: the Potency entry was “inactive”.

For `N=C(N)SCc1ccc(Cl)c2ccccc12` (tested in a mixture with another compound), the Potency was 251 nM (active) and 158 nM (active).

For `C[C@@]12CC[C@H](O)C[C@@H]1CC[C@@H]1[C@@H]2CC[C@@]2(C)[C@@H](C3=CC(=O)OC3)[C@H](O)C[C@]12O`, the Potency result is “inactive”.

With `Cc1ccc(NC(=[OH+])c2cc3ccccc3cc2O)c(C)c1.Cc1ccc(NC(=[OH+])c2cc3ccccc3cc2O)c(C)c1.[Ni]`, the Potency was 251 nM (active).

In the case of `C[C@H](CC(C#N)(c1ccccc1)c1ccccc1)N1CCCCC1`, the activity change, negative = inhibition is 7.1% [at 2.29 µM] (inactive).

`O=C(O)C(O)(c1ccc(-c2ccccc2)cc1)c1ccc(-c2ccccc2)cc1`: the Potency result was “inactive”.
